Test results taken from PubChem BioAssay (Tox21).
Several values for one entry are separate records, joined by “and”; a condition that tells them apart may be missing. Identical values can stand only once. Results filed as inconclusive are left out. Activity calls are given as the source filed them. Unless noted, calls come from the whole dose curve; as a rule, active = well fitted curve in the direction sought with a large enough effect in the repeat runs; inconclusive = weak or mixed curves; inactive = no such curve, though single readings can be large; an effect the other way counts as inactive or inconclusive.

Legend:
[1] = molecular target: Estrogen receptor beta (Homo sapiens) (UniProt Q92731); assay: qHTS assay to identify small molecule agonists of the estrogen receptor beta (ER-beta) signaling pathway (AID 1259377; active = well fitted activation curve with a large enough effect in the signal ratio in the repeat runs, not every such curve was filed as active; the % refers to the signal ratio)
Sequence of Estrogen receptor beta (Homo sapiens) (Q92731 whole entry, looked up): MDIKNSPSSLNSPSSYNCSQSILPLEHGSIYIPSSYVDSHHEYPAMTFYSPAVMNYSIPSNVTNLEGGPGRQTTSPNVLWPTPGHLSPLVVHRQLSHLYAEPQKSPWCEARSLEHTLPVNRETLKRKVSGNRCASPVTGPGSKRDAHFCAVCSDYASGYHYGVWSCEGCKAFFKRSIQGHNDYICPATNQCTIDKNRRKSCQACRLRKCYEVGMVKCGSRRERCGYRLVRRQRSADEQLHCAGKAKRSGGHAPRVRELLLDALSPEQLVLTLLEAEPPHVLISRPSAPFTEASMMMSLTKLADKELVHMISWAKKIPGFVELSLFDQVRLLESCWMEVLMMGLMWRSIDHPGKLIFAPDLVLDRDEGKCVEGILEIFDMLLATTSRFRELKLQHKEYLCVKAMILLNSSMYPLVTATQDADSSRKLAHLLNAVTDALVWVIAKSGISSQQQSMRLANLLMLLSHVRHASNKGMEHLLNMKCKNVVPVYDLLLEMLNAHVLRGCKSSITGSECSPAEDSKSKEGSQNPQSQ
In short: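 Reporter cells (HEK293T, ER-beta-UAS-bla) receive compounds or DMSO after a 6 hr pre-incubation. They then incubate 16 hr at 37C/5% CO2, and fluorescence from LiveBLAzer B/G substrate is measured after 2 hours at room temperature.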

[2] = molecular target: Estrogen receptor beta (Homo sapiens) (UniProt Q92731); assay: qHTS assay to identify small molecule antagonists of the estrogen receptor beta (ER-beta) signaling pathway (AID 1259378; active = well fitted inhibition curve with a large enough effect in the signal ratio in the repeat runs, not every such curve was filed as active; the % refers to the signal ratio)
In short: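 ER-beta-UAS-bla HEK293T (GripTite) cells in 2% charcoal-stripped FBS medium were preincubated 6 hr at 37C, dosed with compound, then stimulated with 1 nM E2 (final) for 16 hr; beta-lactamase reporter read by B/G FRET fluorescence after 2 hr substrate loading.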

[3] = qHTS assay to identify small molecule agonists of the androgen receptor (AR) signaling pathway in the presence of an antagonist - cell viability counter screen (AID 1259379); note: nearly all actives have a fitted effect of over 25% in size; note: potency is the fitted concentration of half-maximal effect
In short: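 A CellTiter-Fluor read-out measured viability of MDA-kb2 reporter cells (MMTV promoter with AR and GR response elements). Treatment: nilutamide 3.0uM final with compounds at 15 concentrations, 16 hr, 37C, 0% CO2.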

[4] = qHTS assay to identify small molecule agonists of the estrogen receptor beta (ER-beta) signaling pathway - cell viability counter screen (AID 1259380); note: nearly all actives have a fitted effect of over 30% in size; note: potency is the fitted concentration of half-maximal effect
In short: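 Cells used were ER-beta-UAS-bla HEK293T in medium with 2% charcoal-stripped FBS. They were treated for 16 hr at 37C. Viability came from CellTiter-Glo luminescence.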

[5] = qHTS assay to identify small molecule antagonists of the estrogen receptor beta (ER-beta) signaling pathway - cell viability counter screen (AID 1259382); note: nearly all actives have a fitted effect of over 55% in size; note: potency is the fitted concentration of half-maximal effect
In short: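 Agonist-stimulated (1nM E2) ER-beta-UAS-bla HEK293T cells are incubated with library compounds for 16 hr at 37C. Cell viability is then assessed in the reporter-assay wells by adding CellTiter-Glo and reading luminescence after 30 min.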

[6] = molecular target: Estrogen receptor (Homo sapiens) (UniProt P03372); assay: qHTS assay to identify small molecule agonists of the estrogen receptor alpha (ER-alpha) signaling pathway in the presence of an antagonist (AID 1259383; calls by dose curve; note: top concentration of the series differs between compounds; nearly all actives have a fitted effect of over 15% in size)
Sequence of Estrogen receptor (Homo sapiens) (P03372 whole entry, looked up): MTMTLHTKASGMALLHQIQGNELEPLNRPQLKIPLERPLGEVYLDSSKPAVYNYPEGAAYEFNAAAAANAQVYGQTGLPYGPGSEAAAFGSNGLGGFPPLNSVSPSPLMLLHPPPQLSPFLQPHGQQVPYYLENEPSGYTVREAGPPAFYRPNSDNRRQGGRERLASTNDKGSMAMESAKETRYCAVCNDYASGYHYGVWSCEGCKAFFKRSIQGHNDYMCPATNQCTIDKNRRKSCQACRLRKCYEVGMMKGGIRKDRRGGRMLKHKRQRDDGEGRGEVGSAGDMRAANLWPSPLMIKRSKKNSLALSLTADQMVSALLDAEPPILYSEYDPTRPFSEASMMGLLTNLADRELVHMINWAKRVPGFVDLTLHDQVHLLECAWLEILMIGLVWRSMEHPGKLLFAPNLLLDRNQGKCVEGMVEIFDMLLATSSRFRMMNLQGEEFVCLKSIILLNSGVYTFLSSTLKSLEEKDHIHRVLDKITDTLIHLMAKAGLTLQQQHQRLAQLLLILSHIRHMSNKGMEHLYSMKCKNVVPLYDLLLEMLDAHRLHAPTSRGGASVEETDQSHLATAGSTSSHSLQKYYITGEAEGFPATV
In short: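 Using VM7Luc4E2 cells seeded 24hr before treatment, antagonist ICI-182,780 (10.0nM final) was added, followed by compounds at 15 concentrations. Plates incubated 22hr; ONE-Glo luminescence quantified reporter activity.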

[7] = molecular target: Thyrotropin receptor (Homo sapiens) (UniProt P16473); assay: qHTS assay to identify small molecule antagonists of the thyroid stimulating hormone receptor (TSHR) signaling pathway (AID 1259385; calls by dose curve; note: nearly all actives have a fitted effect of over 20% in size; note: potency is the fitted concentration of half-maximal effect)
Sequence of Thyrotropin receptor (Homo sapiens) (P16473 whole entry, looked up): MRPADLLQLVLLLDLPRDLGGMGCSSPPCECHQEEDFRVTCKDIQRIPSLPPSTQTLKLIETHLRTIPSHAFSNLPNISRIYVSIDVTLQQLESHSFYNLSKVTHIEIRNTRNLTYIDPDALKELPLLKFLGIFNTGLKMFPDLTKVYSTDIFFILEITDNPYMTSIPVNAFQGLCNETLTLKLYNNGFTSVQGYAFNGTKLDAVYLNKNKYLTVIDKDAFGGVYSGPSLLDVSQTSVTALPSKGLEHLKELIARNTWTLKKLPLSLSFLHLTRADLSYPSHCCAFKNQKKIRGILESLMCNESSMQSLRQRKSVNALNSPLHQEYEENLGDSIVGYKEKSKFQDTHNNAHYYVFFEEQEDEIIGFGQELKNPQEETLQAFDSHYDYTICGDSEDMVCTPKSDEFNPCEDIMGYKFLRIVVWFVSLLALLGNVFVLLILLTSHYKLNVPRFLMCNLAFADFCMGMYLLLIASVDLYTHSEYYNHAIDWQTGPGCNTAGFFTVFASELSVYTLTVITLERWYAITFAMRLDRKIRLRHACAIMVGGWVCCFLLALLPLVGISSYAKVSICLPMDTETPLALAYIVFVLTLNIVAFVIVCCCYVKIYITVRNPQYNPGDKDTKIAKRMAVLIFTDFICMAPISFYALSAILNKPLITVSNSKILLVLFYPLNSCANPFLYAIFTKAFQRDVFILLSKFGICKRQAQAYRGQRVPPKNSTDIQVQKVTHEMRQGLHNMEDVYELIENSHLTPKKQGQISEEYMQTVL
In short: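 TSHR-HEK293 cells were plated and held 18 h at 37C/5% CO2, then given compound plus Ro20-1724 and stimulated with TSH at 1.5 ng/mL final. After 30 min at room temperature, cAMP was detected with cAMP-d2/anti-cAMP-cryptate (1 h) by fluorescence.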

[8] = qHTS assay to identify small molecule agonists of the estrogen receptor alpha (ER-alpha) signaling pathway in the presence of an antagonist - cell viability counter screen (AID 1259386);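 note: cells exposed to compounds for 22 h at 37 °C before the viability read; nearly all actives have a fitted effect of over 30% in size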; note: potency is the fitted concentration of half-maximal effect
In short: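 ICI-182,780 at 10.0nM final accompanies the compound titration (15 concentrations, 22hr, 37C) on VM7Luc4E2 cells. The CellTiter-Fluor fluorescence readout runs in the same wells as the luciferase assay.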

[9] = molecular target: Progesterone receptor (Homo sapiens) (UniProt P06401); assay: qHTS assay to identify small molecule agonists of the progesterone receptor (PR) signaling pathway (AID 1346784; calls by dose curve; note: nearly all actives have a fitted effect of over 30% in size)
Sequence of Progesterone receptor (Homo sapiens) (P06401 whole entry, looked up): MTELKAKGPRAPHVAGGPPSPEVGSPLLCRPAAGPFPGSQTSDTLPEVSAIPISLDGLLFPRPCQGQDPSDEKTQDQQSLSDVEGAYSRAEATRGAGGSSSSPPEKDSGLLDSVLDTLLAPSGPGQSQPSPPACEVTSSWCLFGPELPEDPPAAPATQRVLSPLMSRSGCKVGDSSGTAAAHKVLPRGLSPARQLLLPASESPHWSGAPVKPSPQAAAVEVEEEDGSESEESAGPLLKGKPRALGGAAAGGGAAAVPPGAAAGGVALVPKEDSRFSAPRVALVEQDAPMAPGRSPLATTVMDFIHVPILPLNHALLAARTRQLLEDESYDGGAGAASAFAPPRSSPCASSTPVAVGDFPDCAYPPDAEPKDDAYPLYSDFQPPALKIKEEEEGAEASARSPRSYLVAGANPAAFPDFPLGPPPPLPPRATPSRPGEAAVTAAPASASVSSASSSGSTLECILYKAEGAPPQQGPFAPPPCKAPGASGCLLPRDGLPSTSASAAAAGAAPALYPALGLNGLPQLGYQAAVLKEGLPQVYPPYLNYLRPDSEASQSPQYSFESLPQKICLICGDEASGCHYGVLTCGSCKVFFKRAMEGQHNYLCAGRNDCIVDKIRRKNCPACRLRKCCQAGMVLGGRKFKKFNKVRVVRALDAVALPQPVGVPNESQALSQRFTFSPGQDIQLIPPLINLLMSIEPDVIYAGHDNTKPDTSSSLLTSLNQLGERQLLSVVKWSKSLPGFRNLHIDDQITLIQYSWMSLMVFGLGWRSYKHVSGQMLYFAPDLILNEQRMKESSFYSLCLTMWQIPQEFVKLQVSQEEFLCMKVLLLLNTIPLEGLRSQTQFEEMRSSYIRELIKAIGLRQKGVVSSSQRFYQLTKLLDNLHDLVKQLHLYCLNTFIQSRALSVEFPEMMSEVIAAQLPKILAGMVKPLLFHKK
In short: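 Reporter assay, GripTite PR-UAS-bla HEK 293T cells: 16 hr exposure to DMSO-dissolved compounds at 37C, 5% CO2, in steroid-depleted (2% charcoal-stripped FBS) medium; beta-lactamase measured by FRET fluorescence.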

[10] = molecular target: Progesterone receptor (Homo sapiens) (UniProt P06401); assay: qHTS assay to identify small molecule antagonists of the progesterone receptor (PR) signaling pathway (AID 1346795; active = well fitted inhibition curve with a large enough effect in the signal ratio in the repeat runs, not every such curve was filed as active; the % refers to the signal ratio)
In short: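 Stimulus R5020 at 1 nM final; cells HEK293T PR-UAS-bla; medium with 2% charcoal-stripped FBS; compound exposure 16 hr at 37C, 5% CO2; detection by FRET beta-lactamase substrate, 2 hr, room temperature.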

[11] = qHTS assay to identify small molecule agonists of the progesterone receptor (PR) signaling pathway - cell viability counter screen (AID 1346799; calls by dose curve; note: nearly all actives have a fitted effect of over 45% in size)
In short: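 Multiplexed viability read: CellTiter-Glo luminescence, 30 min RT, following LiveBLAzer FRET measurement on PR-UAS-bla HEK293T cells exposed to compounds 16 hr.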

[12] = qHTS assay to identify small molecule antagonists of the TGF-beta/Smad signaling pathway - cell viability counter screen (AID 1346824); note: nearly all actives have a fitted effect of over 50% in size
In short: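 SBE-bla HEK 293T cells were plated overnight at 37 C, then given compounds in DMSO plus TGF-beta1 (added as 0.25 ng/mL solution) for 5 hr. After the bla read, CellTiter-Glo was added to the same wells and luminescence read after 30 min at room temperature.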

[13] = qHTS assay to identify small molecule agonists of the TGF-beta/Smad signaling pathway (AID 1346859; active = well fitted activation curve with a large enough effect in the signal ratio in the repeat runs, not every such curve was filed as active; the % refers to the signal ratio; note: series mostly up to about 77 µM)
In short: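 Screening used HEK 293T SBE-bla cells at 4,000/well. Test agents: 5 hr, 37 C. Detection: FRET substrate, 2 hr RT, then excitation 405 nm with emissions at 460 and 530 nm.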

[14] = molecular target: Thyrotropin-releasing hormone receptor (Homo sapiens) (UniProt P34981); assay: qHTS assay to identify small molecule antagonists of the thyrotropin-releasing hormone receptor (TRHR) signaling pathway (AID 1346877; active = well fitted inhibition curve with a large enough effect in the repeat runs, not every such curve was filed as active; note: series mostly up to about 51 µM)
Sequence of Thyrotropin-releasing hormone receptor (Homo sapiens) (P34981 whole entry, looked up): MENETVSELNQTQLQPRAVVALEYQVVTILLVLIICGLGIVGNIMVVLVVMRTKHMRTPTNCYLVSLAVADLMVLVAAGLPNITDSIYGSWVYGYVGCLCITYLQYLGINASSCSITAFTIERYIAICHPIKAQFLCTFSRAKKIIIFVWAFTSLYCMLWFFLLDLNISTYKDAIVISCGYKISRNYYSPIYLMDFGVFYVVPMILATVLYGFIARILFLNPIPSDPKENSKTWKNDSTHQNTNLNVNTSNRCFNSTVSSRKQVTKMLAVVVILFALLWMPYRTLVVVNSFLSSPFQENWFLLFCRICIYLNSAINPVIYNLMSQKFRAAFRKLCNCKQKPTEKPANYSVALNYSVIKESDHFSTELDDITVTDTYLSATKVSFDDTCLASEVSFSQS
In short: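 Screening used HEK293 cells engineered with TRHR, with a brief 5 min room-temperature compound exposure preceding addition of TRH to 1 nM. The read-out was kinetic calcium-dye fluorescence, concentration-response from 15 doses in triplicate.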

[15] = molecular target: Thyrotropin-releasing hormone receptor (Homo sapiens) (UniProt P34981); assay: qHTS assay to identify small molecule agonists of the thyrotropin-releasing hormone receptor (TRHR) signaling pathway (AID 1346891; calls by dose curve; note: series mostly up to about 58 µM)
In short: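 Readout was intracellular calcium fluorescence in TRHR-Hek293 cells. Cells were incubated 18 h, dye-loaded 2 h at 37 °C, and treated with compound in agonist mode.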

[16] = Human pregnane X receptor (PXR) small molecule agonists, qHTS cell viability counter screen (AID 1346977); note: nearly all actives have a fitted effect of over 50% in size; note: potency is the fitted concentration of half-maximal effect
In short: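 In each well, the PXR reporter HepG2 line was checked for viability: CellTiter-Fluor reagent added 23hr post-dosing, fluorescence read after 1hr incubation at 37C.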

[17] = qHTS assay to identify small molecule antagonists of the progesterone receptor (PR) signaling pathway - cell viability counter screen (AID 1346798); note: series mostly up to about 92 µM; nearly all actives have a fitted effect of over 50% in size
In short: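 In the same plates used for the beta-lactamase readout, cell viability of compound- and R5020-treated PR-UAS-bla HEK293T cells (16 hr, 37C) was assessed by CellTiter-Glo luminescence.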

[18] = molecular target: Androgen receptor (Homo sapiens) (UniProt P10275); assay: qHTS assay to identify small molecule agonists of the androgen receptor (AR) signaling pathway in the presence of an antagonist (AID 1259381; calls by dose curve; note: nearly all actives have a fitted effect of over 15% in size)
Sequence of Androgen receptor (Homo sapiens) (P10275 whole entry, looked up): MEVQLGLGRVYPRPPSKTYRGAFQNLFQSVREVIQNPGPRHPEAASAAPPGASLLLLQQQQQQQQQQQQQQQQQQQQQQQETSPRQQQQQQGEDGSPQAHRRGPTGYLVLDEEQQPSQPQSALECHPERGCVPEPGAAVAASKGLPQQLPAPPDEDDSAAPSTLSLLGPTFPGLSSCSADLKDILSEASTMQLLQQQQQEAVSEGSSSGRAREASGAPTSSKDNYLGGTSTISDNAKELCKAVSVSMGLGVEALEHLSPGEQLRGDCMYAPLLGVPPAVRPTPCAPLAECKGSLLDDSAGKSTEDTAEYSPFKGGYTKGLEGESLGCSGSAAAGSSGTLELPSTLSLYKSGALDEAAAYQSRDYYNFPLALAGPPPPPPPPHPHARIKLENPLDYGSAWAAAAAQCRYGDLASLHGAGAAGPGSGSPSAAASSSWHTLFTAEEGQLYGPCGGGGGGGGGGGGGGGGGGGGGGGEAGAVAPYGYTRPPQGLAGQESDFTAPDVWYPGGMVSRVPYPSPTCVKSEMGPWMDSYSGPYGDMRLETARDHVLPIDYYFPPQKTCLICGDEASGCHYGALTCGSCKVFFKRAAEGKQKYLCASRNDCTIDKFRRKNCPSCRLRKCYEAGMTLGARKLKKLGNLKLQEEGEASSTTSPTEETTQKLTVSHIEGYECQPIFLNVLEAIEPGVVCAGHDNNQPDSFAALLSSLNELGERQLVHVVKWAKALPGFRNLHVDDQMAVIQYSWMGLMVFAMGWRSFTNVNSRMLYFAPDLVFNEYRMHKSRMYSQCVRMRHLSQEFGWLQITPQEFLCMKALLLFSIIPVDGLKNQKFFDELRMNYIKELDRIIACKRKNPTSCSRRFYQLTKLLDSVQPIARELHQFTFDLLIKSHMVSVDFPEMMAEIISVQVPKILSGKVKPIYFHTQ
In short: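 Using human MDA-kb2 cells with an MMTV promoter–luciferase construct (AR and GR response elements), agonist activity is scored under 3.0uM nilutamide (final) co-treatment; 16hr incubation, 37C, luminescence readout via ONE-Glo.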

[19] = qHTS assay to identify small molecule agonists or antagonists of the thyroid stimulating hormone receptor (TSHR) signaling pathway - wild type cell line counter screen (AID 1259384; calls by dose curve)
In short: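 Wild-type HEK293 cells were plated 18 h at 37 C/5% CO2, pin-dosed with compound plus Ro20-1724 medium, held 30 min at room temperature, then given cAMP-d2 and anti-cAMP-cryptate; fluorescence was read after 1 h. Fifteen concentrations, triplicate.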

[20] = qHTS assay to identify small molecule agonists of the TGF-beta/Smad signaling pathway - cell viability counter screen (AID 1346829); note: top concentration of the series differs between compounds; nearly all actives have a fitted effect of over 45% in size
In short: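 Compound-treated SBE-bla HEK 293T cells (5 hr, 37 C) were assessed for viability with CellTiter-Glo in parallel with the reporter read.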

Measured: Potency

CC(C)(C)NCC(O)COc1ccccc1OCC1CCCO1 (stereo not drawn)
not listed: [17] | [18] | [19] | [20]
inactive: all other assays above

CC(=O)OCCOCCOCCOC(C)=O
not listed: [18] | [19] | [20]
inactive: all other assays above

CCN(CC)C(=O)Nc1ccc(OCC(O)CNC(C)(C)C)c(C(C)=O)c1 (stereo not drawn)
inactive: all assays above

CC(C)(C)c1ccc(O)c(C(C)(C)C)c1
active: [4] 48.4 µM and 54.5 µM | [5] 60.9 µM
not listed: [10] | [11] | [14] | [17] | [18] | [20]
inactive: all other assays above

O=C1NCC2(CCN(CCc3ccccc3)CC2)O1
not listed: [17] | [18] | [19]
inactive: all other assays above

CC1COC(=O)O1 (stereo not drawn)
not listed: [20]
inactive: all other assays above

C#CC(C)(CC)OC(=O)c1ccccc1C(=O)O (stereo not drawn)
not listed: [7] | [14] | [15] | [17]
inactive: all other assays above

COc1nc(C)nc(Cl)c1NC1=NCCN1
not listed: [18] | [19] | [20]
inactive: all other assays above

O=Cc1ccc(Cl)cc1
not listed: [6] | [17] | [19]
inactive: all other assays above

OCCN1CCNCC1
not listed: [18] | [19]
inactive: all other assays above

C=C(C)C(=O)O
not listed: [7] | [9] | [10] | [18] | [19]
inactive: all other assays above

O=C(O[C@@H]1Cc2c(O)cc(O)cc2O[C@@H]1c1cc(O)c(O)c(O)c1)c1cc(O)c(O)c(O)c1
active: [3] 54.6 µM | [8] 54.6 µM and 46.8 µM | [16] 35.5 µM
not listed: [7] | [18] | [19]
inactive: all other assays above

Cc1ccc(S(=O)(=O)Oc2ccc(N=Nc3ccc(-c4ccc(N=Nc5c(O)ccc6cc(S(=O)(=O)O)cc(S(=O)(=O)O)c56)c(C)c4)cc3C)cc2)cc1
active: [3] 24.4 µM and 17.8 µM | [7] 61.4 µM | [8] 27.4 µM and 11.2 µM | [16] 11.2 µM and 8.92 µM
not listed: [6] | [10] | [14] | [15] | [19]
inactive: all other assays above
